Results as given in paper PMC10726135, “HNF4α isoforms regulate the circadian balance between carbohydrate and lipid metabolism in the liver”.
Whole data set: some 18,000 sequences, median “log2 normalized intensity” near 0.39, cut for the highest 2% near 6.6. For the sample, the highest values were picked, then their nearest neighbours and some sequences at random.

Biological target: T1, HNF4alpha2 (COS-7 nuclear extract) (Homo sapiens, UniProt P41235 1-474)
T1 sequence: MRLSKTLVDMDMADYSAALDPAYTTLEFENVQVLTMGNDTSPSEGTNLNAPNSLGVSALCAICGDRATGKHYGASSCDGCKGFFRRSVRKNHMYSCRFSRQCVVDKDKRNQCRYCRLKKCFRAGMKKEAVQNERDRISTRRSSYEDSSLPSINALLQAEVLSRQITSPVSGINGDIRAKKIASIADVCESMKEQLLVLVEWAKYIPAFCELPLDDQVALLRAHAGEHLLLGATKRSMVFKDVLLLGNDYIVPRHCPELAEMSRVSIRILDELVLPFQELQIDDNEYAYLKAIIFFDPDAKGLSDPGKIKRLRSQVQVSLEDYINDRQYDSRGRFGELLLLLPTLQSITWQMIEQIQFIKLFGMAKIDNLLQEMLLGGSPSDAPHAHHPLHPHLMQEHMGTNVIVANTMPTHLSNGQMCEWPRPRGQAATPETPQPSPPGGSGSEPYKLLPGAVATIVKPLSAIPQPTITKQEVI
Test: protein-binding microarray; COS-7 nuclear extract on double-stranded Agilent 4x180k PBM; binding buffer, salt, pH and temperature not given in the material; high values mean tight binding
Settings: chain copies: 2; label: 3' end of strand 1 on the slide; dsDNA, one strand shown
How it was run: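 Binding signal was defined as the normalized, background-corrected gProcessedSignal reported by Agilent software. It came from nuclear extracts of COS-7 cells transiently transfected with a human HNF4α isoform expression vector, applied to a custom Agilent SurePrint G3 4x180k array. That array held ~44,000 test sequences in quadruplicate as double-stranded ~60-nt oligonucleotides, and bound HNF4α was imaged at 2-µm resolution on an Agilent G2565CA scanner.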

Sequence | binding signal [log2 normalized intensity]
GCCAAGCTCTGGGCTAGTCCCTGAGTATTAGCCTAGGGAGATTAGAGTATCGGTCGA | -0.902
GTGGGTGCCAAACAAAAAGGGCAAAGGTCAGCCTAGGGAGATTAGAGTATCGGTCGA | 8.12
TCCAGTGGACATTGGCCCTTTGACCTTTAAGCCTAGGGAGATTAGAGTATCGGTCGA | 7.47
CGGTCAGCTGCTTGACTTAGTACATGGCCTGCCTAGGGAGATTAGAGTATCGGTCGA | 0.557
TAGTAGGGTCAAAGTCTGGATCCGTTAACAGCCTAGGGAGATTAGAGTATCGGTCGA | 4.3
AGTTTGGTGGACTTTGGCCGTGAAGCCGTCGCCTAGGGAGATTAGAGTATCGGTCGA | 6.2
CCAGGCTGATTTAGCTATTTGACCTTCGGCGCCTAGGGAGATTAGAGTATCGGTCGA | 4.92
GAAGGAGCACCAATGACCTTTGACCCTTCTGCCTAGGGAGATTAGAGTATCGGTCGA | 11.1
TCTCGCTGCTTCGGCCTTTGACCTCGTGATGCCTAGGGAGATTAGAGTATCGGTCGA | 6.52
AAACCCAAGATTTGGTGTTACCTTTGGACTGCCTAGGGAGATTAGAGTATCGGTCGA | 5.71
GGCGGCTAGTGTACAGGTGACCTTTGGAATGCCTAGGGAGATTAGAGTATCGGTCGA | 8.95
ATCCTTACACAGCAGCTTTAGTCAGAGATTGCCTAGGGAGATTAGAGTATCGGTCGA | -0.896
TATGACCTTTGCTTTTCAAGATTTTACCTAGCCTAGGGAGATTAGAGTATCGGTCGA | 2.14
CGCCCCCCAGCGGAAGTCCAGTGGTGTCTTGCCTAGGGAGATTAGAGTATCGGTCGA | 3.33
TAGCACTTTGGACCTCCACTTTGGAGGGGGGCCTAGGGAGATTAGAGTATCGGTCGA | 1.7
AATTTTCTCTGTATACTTGTCTTATCAGCAGCCTAGGGAGATTAGAGTATCGGTCGA | 0.598
TCAGATATCTGAATGTACCTTTGAAACCTAGCCTAGGGAGATTAGAGTATCGGTCGA | 2.87
TTTCTGTAAAGCTTTATTTTGGGGCTGTATGCCTAGGGAGATTAGAGTATCGGTCGA | 0.324
TCCTCTCAAAGTCCACCCGGCCAGCAGATGGCCTAGGGAGATTAGAGTATCGGTCGA | 2.46
TGGCTAAGACAGGGGCTATTTCTGACCTTTGCCTAGGGAGATTAGAGTATCGGTCGA | 6.5
AGTCCAGACAAGTCCCAAGTATTTTCAGCCGCCTAGGGAGATTAGAGTATCGGTCGA | -0.962
CGCCGGGCGCCGCTCTGAGTGACCTTTCACGCCTAGGGAGATTAGAGTATCGGTCGA | 4.57
GACATTCCTTCAGCGTGAACTTTGACATGAGCCTAGGGAGATTAGAGTATCGGTCGA | 5.5

Sequence | binding signal [log2 normalized intensity]
CTCAGTCATACCACATGGATGGATTCAGATGCCTAGGGAGATTAGAGTATCGGTCGA | 0.259
GAGAAGTGAACTTTGCCCTCTCTTTCTGGAGCCTAGGGAGATTAGAGTATCGGTCGA | 7.55
CTCTGCAGAGGCTTCCTCTTTGGTGCAAAGGCCTAGGGAGATTAGAGTATCGGTCGA | -0.855
AATCATGGGCCCACAGATGATCAAAGGTCAGCCTAGGGAGATTAGAGTATCGGTCGA | 7.06
TGCCCAGCTTGAATCACTCACTGACCTCTTGCCTAGGGAGATTAGAGTATCGGTCGA | 3.98
CATTCACATGACCTTTGTCCGTTCCTGCCTGCCTAGGGAGATTAGAGTATCGGTCGA | 5.92
GTGACCTTTGCTCCAGTTCCCAATAAGTTGGCCTAGGGAGATTAGAGTATCGGTCGA | 4.19
TGCCTCCTTCAAGGATTAGCAGATAAATCTGCCTAGGGAGATTAGAGTATCGGTCGA | -0.904
TCCTGATCCCTGAGGTCGGGGCCTGGTCTGGCCTAGGGAGATTAGAGTATCGGTCGA | 0.683
ATTGGCTTGGCTGTGTCCCTTGACCAAAGGGCCTAGGGAGATTAGAGTATCGGTCGA | 2.07
CCCTCCTTAAGACCTAGATGGAATGTTGTGGCCTAGGGAGATTAGAGTATCGGTCGA | 1.29
CAAAGGGTCAAGTTCAGATCCTGGCCATGCGCCTAGGGAGATTAGAGTATCGGTCGA | 0.748
AGTATATTGGCTTGGCTGTGTCCCTTGACCGCCTAGGGAGATTAGAGTATCGGTCGA | 3.04
GTCCACACATTCCTAGACCTTTGACCTTTAGCCTAGGGAGATTAGAGTATCGGTCGA | 8.13
AGGTCGCAAGCACTGGCTCTGGGGTCAAAGGCCTAGGGAGATTAGAGTATCGGTCGA | 3.1
AGAAGTTGGACTTTGTACATTCCAAATACGGCCTAGGGAGATTAGAGTATCGGTCGA | 6.88
TGCCTTATCTGGTTCAAAGGTCATTTCTGCGCCTAGGGAGATTAGAGTATCGGTCGA | 6.58
ACATCAGAAGTTGGACTTTGTACATTCCAAGCCTAGGGAGATTAGAGTATCGGTCGA | 7.69
TAACTTACAGTGCACTTTGACCGCTCATTTGCCTAGGGAGATTAGAGTATCGGTCGA | 5.83
TGCCCTTTGCCTGGTGATCTTTGTTAGACCGCCTAGGGAGATTAGAGTATCGGTCGA | 2.7
CTCTCTTTCTTCCCCCACTCCAAGTTCCTTGCCTAGGGAGATTAGAGTATCGGTCGA | 4.22
TGACCTGGTACTATGACCTTTCACCTTTTAGCCTAGGGAGATTAGAGTATCGGTCGA | 6.99
GCTGCCGCAGATCCCCGCTCCCCTCCCCCAGCCTAGGGAGATTAGAGTATCGGTCGA | 6.45
